Assay [1] concerns the target Death-associated protein kinase 1 (Homo sapiens) (UniProt P53355). The settings on record: at 1 µM.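 Note: each value is a mean inhibition figure.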
The target in assay [2] is T1, Serine/threonine-protein kinase DCLK2 (Homo sapiens) (UniProt Q8N568).
T1 sequence (whole entry): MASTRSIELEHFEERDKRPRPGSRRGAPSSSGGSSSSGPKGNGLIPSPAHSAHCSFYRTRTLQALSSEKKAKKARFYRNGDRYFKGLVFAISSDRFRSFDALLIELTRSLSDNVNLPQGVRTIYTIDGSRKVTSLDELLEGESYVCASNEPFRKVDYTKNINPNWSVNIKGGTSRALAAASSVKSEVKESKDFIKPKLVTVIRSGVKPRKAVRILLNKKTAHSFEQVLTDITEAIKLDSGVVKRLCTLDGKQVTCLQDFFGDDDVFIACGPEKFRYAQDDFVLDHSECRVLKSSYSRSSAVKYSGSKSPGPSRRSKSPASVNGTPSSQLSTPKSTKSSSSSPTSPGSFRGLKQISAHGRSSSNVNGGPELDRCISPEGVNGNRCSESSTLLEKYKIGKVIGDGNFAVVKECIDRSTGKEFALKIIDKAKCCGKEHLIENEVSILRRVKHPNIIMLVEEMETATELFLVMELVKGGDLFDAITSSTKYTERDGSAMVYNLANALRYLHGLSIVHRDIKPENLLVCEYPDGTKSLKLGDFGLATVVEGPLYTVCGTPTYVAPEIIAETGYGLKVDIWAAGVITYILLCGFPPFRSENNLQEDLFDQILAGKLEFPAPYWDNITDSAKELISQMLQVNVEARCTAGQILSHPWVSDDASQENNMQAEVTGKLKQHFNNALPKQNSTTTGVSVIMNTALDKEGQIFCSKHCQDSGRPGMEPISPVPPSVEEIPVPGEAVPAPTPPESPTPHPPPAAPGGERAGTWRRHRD
The note with it: at 0.1 µM.

In assay [3] the target is T1, Serine/threonine-protein kinase DCLK2 (Homo sapiens). The note with it: at 1 µM.
The target of assay [4] is MAP kinase-activated protein kinase 2 (Homo sapiens) (UniProt P49137). The settings on record: at 0.1 µM.
Sequence of MAP kinase-activated protein kinase 2 (Homo sapiens) (P49137 whole entry, looked up): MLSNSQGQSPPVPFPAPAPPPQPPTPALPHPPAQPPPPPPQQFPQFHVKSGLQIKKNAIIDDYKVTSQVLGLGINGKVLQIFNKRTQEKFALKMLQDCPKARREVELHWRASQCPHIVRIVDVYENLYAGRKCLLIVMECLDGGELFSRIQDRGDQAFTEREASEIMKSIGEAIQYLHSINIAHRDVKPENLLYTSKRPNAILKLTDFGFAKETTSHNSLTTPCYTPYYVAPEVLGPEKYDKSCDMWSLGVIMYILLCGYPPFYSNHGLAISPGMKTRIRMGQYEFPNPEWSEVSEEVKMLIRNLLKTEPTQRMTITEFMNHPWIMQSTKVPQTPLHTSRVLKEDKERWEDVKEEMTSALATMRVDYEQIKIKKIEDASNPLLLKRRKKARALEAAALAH
For assay [5] the target is unchanged. The note with it: at 1 µM.
For assay [6], the target named is MAP kinase-activated protein kinase 3 (Homo sapiens) (UniProt Q16644). The note with it: at 0.1 µM.
Sequence of MAP kinase-activated protein kinase 3 (Homo sapiens) (Q16644 whole entry, looked up): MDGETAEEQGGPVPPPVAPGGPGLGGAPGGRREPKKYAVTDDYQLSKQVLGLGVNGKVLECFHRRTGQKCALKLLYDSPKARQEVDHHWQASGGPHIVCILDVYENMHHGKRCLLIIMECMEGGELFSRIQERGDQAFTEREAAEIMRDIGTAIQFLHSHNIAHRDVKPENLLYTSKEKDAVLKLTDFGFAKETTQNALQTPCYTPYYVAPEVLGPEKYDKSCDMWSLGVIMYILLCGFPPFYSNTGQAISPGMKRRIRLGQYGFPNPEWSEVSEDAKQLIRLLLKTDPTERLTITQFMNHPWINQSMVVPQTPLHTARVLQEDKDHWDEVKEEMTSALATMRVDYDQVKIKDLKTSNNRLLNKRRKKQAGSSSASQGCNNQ
Assay [7] shares this target. The settings on record: at 1 µM.
Assay [8] has as its target Serine/threonine-protein kinase MARK1 (Homo sapiens) (UniProt Q9P0L2). The settings on record: at 0.1 µM.
Assay [9] has the same target. The note with it: at 1 µM.
The target of assay [10] is MAP/microtubule affinity-regulating kinase 3 (Homo sapiens) (UniProt P27448). The note with it: at 0.1 µM.
Sequence of MAP/microtubule affinity-regulating kinase 3 (Homo sapiens) (P27448 whole entry, looked up): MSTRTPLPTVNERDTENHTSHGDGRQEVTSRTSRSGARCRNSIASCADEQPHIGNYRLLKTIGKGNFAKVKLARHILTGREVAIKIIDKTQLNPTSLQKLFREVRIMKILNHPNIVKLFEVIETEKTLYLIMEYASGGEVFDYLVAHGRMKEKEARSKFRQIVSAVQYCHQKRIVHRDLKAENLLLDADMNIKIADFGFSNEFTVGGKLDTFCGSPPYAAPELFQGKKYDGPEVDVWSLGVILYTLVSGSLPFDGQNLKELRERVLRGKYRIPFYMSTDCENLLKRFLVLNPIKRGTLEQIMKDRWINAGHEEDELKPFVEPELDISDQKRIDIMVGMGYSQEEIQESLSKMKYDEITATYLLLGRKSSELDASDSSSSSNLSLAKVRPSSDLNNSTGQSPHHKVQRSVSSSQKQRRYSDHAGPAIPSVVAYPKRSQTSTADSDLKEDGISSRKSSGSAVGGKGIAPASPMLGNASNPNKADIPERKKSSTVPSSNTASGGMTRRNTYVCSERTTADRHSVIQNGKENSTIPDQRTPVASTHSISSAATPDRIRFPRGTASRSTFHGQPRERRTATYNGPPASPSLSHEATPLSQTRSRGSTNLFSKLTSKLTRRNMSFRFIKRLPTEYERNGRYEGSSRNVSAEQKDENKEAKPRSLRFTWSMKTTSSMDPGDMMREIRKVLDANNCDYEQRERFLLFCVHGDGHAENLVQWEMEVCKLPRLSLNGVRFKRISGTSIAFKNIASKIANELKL
Assay [11] shares this target. The settings on record: at 1 µM.
The target in assay [12] is T2, MAP/microtubule affinity-regulating kinase 4 (Homo sapiens) (UniProt Q96L34).
T2 sequence (whole entry): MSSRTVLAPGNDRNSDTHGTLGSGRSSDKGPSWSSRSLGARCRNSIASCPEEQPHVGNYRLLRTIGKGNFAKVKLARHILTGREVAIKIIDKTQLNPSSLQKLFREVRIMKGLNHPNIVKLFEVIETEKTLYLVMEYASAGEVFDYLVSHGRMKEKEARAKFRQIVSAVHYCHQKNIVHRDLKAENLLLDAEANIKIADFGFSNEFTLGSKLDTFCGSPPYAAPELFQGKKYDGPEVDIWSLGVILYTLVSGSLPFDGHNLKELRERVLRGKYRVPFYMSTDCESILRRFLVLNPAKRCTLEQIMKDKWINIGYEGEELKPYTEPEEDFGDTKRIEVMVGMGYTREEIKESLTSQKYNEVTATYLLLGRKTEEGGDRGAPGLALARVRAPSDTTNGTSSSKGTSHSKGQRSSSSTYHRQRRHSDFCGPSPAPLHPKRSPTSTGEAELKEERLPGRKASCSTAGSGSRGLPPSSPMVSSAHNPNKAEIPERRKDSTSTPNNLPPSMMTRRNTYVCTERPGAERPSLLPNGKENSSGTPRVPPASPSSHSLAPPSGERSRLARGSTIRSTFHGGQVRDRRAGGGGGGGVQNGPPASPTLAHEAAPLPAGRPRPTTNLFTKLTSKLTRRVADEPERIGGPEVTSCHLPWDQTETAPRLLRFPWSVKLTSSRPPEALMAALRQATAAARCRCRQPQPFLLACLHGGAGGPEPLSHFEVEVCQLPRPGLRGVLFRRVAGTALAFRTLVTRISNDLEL
The note with it: at 0.1 µM.

Assay [13] addresses T2, MAP/microtubule affinity-regulating kinase 4 (Homo sapiens). The settings on record: at 1 µM.
For assay [14], the target named is Maternal embryonic leucine zipper kinase (Homo sapiens) (UniProt Q14680). The note with it: at 0.1 µM.
Sequence of Maternal embryonic leucine zipper kinase (Homo sapiens) (Q14680 whole entry, looked up): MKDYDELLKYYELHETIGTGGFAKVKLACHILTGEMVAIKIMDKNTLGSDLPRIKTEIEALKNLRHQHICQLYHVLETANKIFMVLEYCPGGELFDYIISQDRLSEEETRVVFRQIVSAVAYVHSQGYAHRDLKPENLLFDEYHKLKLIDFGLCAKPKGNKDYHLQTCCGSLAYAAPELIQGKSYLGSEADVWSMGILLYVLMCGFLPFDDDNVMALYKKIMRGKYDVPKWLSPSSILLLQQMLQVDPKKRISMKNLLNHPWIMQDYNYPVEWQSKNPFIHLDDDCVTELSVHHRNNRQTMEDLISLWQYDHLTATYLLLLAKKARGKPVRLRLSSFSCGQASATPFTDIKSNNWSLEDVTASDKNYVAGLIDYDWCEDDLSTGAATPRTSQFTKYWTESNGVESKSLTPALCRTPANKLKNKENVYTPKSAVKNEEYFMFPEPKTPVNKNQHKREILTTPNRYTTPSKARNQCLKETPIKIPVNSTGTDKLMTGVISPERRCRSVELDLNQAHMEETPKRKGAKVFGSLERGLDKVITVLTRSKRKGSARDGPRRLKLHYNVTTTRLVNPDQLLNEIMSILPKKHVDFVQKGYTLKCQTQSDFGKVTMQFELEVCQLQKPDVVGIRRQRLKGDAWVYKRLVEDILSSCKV
Assay [15] shares this target. The settings on record: at 1 µM.
Assay [16] deals with MAP kinase-interacting serine/threonine-protein kinase 1 (Homo sapiens) (UniProt Q9BUB5). The settings on record: at 0.1 µM.
Sequence of MAP kinase-interacting serine/threonine-protein kinase 1 (Homo sapiens) (Q9BUB5 whole entry, looked up): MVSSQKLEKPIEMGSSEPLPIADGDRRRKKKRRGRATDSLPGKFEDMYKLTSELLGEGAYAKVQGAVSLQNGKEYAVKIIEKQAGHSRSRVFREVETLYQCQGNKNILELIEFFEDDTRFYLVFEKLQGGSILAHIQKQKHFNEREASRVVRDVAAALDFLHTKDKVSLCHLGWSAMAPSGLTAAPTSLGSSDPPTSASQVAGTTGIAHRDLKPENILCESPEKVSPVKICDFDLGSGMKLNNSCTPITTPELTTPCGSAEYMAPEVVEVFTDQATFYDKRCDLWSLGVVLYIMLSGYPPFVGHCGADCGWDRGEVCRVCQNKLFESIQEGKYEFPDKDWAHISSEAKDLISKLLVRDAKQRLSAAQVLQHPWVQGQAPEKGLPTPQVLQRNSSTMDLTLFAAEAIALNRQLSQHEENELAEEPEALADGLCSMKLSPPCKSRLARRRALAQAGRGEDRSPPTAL
Assay [17] shares this target. The note with it: at 1 µM.
For assay [18], the target named is MAP kinase-interacting serine/threonine-protein kinase 2 (Homo sapiens) (UniProt Q9HBH9). The note with it: at 0.1 µM.
The target is the same in assay [19]. The settings on record: at 1 µM.
The target in assay [20] is Serine/threonine-protein kinase MARK2 (Homo sapiens) (UniProt Q7KZI7). The note with it: at 0.1 µM.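 Note: mean percent inhibition of PAR-1Balpha kinase activity, reported from the GSK PKIS screen.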
Sequence of Serine/threonine-protein kinase MARK2 (Homo sapiens) (Q7KZI7 whole entry): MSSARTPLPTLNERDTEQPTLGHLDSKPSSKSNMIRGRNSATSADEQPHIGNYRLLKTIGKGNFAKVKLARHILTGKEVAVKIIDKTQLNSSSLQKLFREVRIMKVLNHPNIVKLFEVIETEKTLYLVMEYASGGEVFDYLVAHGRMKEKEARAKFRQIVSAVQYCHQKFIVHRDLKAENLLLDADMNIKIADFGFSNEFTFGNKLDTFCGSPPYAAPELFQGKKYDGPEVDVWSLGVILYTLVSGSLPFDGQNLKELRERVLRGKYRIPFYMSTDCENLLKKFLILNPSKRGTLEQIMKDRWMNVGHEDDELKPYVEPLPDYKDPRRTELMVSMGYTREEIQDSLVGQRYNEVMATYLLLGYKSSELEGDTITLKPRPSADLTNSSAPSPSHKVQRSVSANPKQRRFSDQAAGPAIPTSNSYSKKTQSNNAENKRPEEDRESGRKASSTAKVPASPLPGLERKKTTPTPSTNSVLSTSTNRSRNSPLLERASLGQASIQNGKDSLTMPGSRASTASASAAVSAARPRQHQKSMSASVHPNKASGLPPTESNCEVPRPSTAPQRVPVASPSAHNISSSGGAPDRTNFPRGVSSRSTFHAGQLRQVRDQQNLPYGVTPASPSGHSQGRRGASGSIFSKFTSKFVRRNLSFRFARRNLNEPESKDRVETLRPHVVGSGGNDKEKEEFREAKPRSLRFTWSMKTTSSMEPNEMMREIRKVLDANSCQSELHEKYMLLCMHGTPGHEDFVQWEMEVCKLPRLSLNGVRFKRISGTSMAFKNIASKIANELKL

Sequence of Death-associated protein kinase 1 (Homo sapiens) (P53355 whole entry, looked up): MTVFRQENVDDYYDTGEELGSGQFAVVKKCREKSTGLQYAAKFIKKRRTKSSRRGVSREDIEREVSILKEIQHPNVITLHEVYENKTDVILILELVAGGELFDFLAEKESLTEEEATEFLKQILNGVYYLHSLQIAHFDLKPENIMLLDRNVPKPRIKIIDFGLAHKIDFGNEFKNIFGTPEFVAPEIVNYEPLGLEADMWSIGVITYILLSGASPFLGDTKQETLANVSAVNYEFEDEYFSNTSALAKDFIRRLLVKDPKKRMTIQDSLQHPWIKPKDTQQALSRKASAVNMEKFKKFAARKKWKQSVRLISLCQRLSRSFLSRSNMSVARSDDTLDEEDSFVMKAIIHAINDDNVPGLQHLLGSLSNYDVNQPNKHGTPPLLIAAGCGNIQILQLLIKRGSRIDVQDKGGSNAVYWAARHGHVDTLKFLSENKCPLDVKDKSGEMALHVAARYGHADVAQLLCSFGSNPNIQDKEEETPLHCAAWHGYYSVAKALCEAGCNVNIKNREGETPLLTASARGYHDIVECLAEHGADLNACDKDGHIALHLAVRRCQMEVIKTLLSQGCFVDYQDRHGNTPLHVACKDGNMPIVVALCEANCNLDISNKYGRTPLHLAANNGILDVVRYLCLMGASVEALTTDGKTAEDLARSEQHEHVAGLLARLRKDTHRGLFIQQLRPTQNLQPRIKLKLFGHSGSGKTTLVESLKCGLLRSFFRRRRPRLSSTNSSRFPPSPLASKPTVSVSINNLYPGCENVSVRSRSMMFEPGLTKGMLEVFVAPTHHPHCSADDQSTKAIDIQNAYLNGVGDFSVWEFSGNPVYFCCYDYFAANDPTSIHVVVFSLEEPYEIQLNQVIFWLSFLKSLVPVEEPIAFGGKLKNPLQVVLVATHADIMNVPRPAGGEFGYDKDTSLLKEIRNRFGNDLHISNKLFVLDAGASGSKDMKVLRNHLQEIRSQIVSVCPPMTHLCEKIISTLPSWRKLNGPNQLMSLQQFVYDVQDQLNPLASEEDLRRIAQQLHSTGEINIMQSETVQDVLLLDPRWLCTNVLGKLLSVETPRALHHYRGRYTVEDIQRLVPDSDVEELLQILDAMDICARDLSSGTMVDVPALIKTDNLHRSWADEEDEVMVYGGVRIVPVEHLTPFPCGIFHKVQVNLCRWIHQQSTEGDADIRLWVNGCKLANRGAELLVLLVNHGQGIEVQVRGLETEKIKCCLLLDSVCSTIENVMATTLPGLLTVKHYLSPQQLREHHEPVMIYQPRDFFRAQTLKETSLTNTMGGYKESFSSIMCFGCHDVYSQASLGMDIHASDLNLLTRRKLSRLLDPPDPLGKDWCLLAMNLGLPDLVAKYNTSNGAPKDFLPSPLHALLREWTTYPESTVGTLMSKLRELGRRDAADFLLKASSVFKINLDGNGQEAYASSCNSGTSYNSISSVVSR

As a reminder, the inhibition is the relative decrease from the control value, in per cent. Take `CCc1cccc(NC(=O)Nc2ccc(Oc3ccc4nc(NC(=O)OC)[nH]c4c3)cc2)c1`: the inhibition is -5.23% in [1]; 6.75% in [2]; 1.42% in assay [3]; -0.49% in assay [4]; -1.61% in assay [5]; -2.74% in assay [6]. Further, the inhibition was -3.85% in [7]; 1.69% in [8]; 0.31% in [9]; 1.5% in assay [10]; 3.47% in assay [11]; -0.22% in [12]. In addition, the inhibition in assay [13] was -1.15%; in assay [14], -0.95%; in assay [15], 2.29%; in assay [16] it was 5.71%; in assay [17] it was 15.8%; in assay [18] it was 4.24%. Besides, the inhibition in assay [19] was 12.2%; in [20], 2.55%.

As for `CCN1CCC(CC(=O)Nc2n[nH]c3nc(-c4cccs4)c(Br)cc23)CC1`, the inhibition was 1.46% in assay [1]; 0.63% in [2]; 0.11% in assay [3]; -2.22% in assay [4]; -2.04% in [5]; -2.21% in assay [6]. The inhibition in assay [7] was -2.44%; in assay [8] it was -2.56%; in assay [9], -1.05%; in [10] it was 1%; in [11], -0.75%; in assay [12], 0.08%. Moreover, the inhibition in assay [13] was 0.81%; in assay [14], -1.63%; in assay [15], 0.98%; in assay [16], 42%; in assay [17] it was 76.6%; in assay [18] it was 2.95%. Moreover, the inhibition in assay [19] came out at 28.2%; in assay [20], 0.07%.

`Cn1cc(C=C2C(=O)Nc3cccnc32)c2ccccc21`: the inhibition in [1] came out at 7.28%; in [2], 0.87%; in [3], 3.71%; in assay [4], 0.71%; in assay [5] it was 1.83%; in assay [6] it was 2.19%. Besides, the inhibition in [7] is 5.11%; in assay [8] it was 3.55%; in assay [9], 9.52%; in [10] it was 4.73%; in [11], 7.16%; in assay [12], 1.67%. For the same molecule, the inhibition in assay [13] stood at 6.49%; in [14] it was 4.43%; in assay [15], 23.5%; in assay [16], 3.06%; in assay [17], 15.5%; in assay [18] it was 1.53%. Also, the inhibition in assay [19] is 15.3%; in [20], 1.17%.

For the molecule `COc1ccc2cc(-c3c(-c4ccncc4)nc(-c4ccc([S+](C)[O-])cc4)n3C)ccc2c1` (stereo not given), the inhibition in assay [1] worked out at 4.63%; in assay [2], 0.5%; in assay [3] it was 5.77%; in [4], 1%; in assay [5], 0.92%; in assay [6], 2.16%. In addition, the inhibition in [7] worked out at 2.35%; in [8], 3.1%; in assay [9], 3.73%; in assay [10] it was 2.34%; in assay [11], 0.76%; in assay [12], 1.4%. Further, the inhibition in [13] came to 1.07%; in assay [14], 2.76%; in [15] it was 6.5%; in assay [16] it was 2.19%; in assay [17], 3.02%; in assay [18], 0.53%. The inhibition in assay [19] was found to be 0.5%; in [20] it was 0.3%.

With `[O-][S+]1CCN(Cc2ccc(-c3ccc4ncnc(Nc5ccc(OCc6ccccc6)c(F)c5)c4c3)o2)CC1`, the inhibition in assay [1] came out at 3.11%; in [2], 1.91%; in assay [3] it was 3.92%; in [4], 0.41%; in [5], 0.42%; in assay [6], 0.85%. In addition, the inhibition in assay [7] amounted to 3.94%; in assay [8] it was 1.63%; in assay [9] it was 2.55%; in [10], 2.88%; in assay [11], 1.39%; in assay [12], 0.67%. Also, the inhibition turned out to be 1.47% in [13]; 2.88% in assay [14]; 1.82% in assay [15]; 2.24% in [16]; 4.41% in assay [17]; 1.32% in assay [18]. For the same molecule, the values for the inhibition in [19] and in assay [20] were 9.37% and -1.34%, respectively.

`CCCN1CCC=C(c2ccc(Nc3nc(Nc4ccccc4C(N)=O)c4cc[nH]c4n3)c(C)c2)C1`: the inhibition in assay [1] is 6.22%; in [2], -0.54%; in assay [3], 3.15%; in assay [4], 2.63%; in [5] it was 4.94%; in assay [6], 3.15%. In addition, the inhibition worked out at 6.16% in assay [7]; 2.76% in assay [8]; 16.1% in assay [9]; 2.37% in assay [10]; 20.8% in assay [11]; 3.18% in assay [12]. The inhibition in assay [13] was 13.7%; in assay [14], 10%; in [15], 44.7%; in assay [16], 2.32%; in assay [17], 3.91%; in assay [18], 1.78%. Moreover, the inhibition stood at 7.47% in assay [19] and 1.68% in assay [20].
